Data: PMC11062922 (Nature Chemical Biology, 2023)
Read-outs that look alike come from different tables or passages of the source.

Key:
Set-up in all cases: species or system human, MV4-11 + K-562 + COLO205 + SK-N-BE2 + OVCAR-8
MAPK10 = conditions: read-out: apparent Kd, n = 1
MARK4 = conditions: read-out: apparent Kd; compound concentrations: 100 nM and 1000 nM (sheet 'Samples'), CATDS: 0.22058260458437301; n = 1
PIK3CB = conditions: read-out: apparent Kd; compound concentrations: 100 nM and 1000 nM (sheet 'Samples'), CATDS: 0.29379902166128602; n = 1
RIOK2 = conditions: read-out: apparent Kd; compound concentrations: 100 nM and 1000 nM (sheet 'Samples'), CATDS: 0.25235817930049498; n = 1
JAK2 = conditions: read-out: apparent Kd, n = 1
PIK3CA = conditions: read-out: apparent Kd; compound concentrations: 100 nM and 1000 nM (sheet 'Samples'), CATDS: 0.76689409603513903; n = 1
MAP3K1 = conditions: read-out: apparent Kd, n = 1
PLK1 = conditions: read-out: apparent Kd; compound concentrations: 100 nM and 1000 nM (sheet 'Samples'), CATDS: 0.48589470973507998; n = 1
SLK = conditions: read-out: apparent Kd; compound concentrations: 100 nM and 1000 nM (sheet 'Samples'), CATDS: 0.160364449090587; n = 1
STK10 = conditions: read-out: apparent Kd; compound concentrations: 100 nM and 1000 nM (sheet 'Samples'), CATDS: 0.19500034290566101; n = 1
MAPK11 = conditions: read-out: apparent Kd, n = 1
MAPK14 = conditions: read-out: apparent Kd, n = 1
MAPK8 = conditions: read-out: apparent Kd, n = 1
MAPK9 = conditions: read-out: apparent Kd, n = 1
MAPKAPK2 = conditions: read-out: apparent Kd, n = 1
NLK = conditions: read-out: apparent Kd, n = 1
PIP4K2C = conditions: read-out: apparent Kd, n = 1
PIM2 = conditions: read-out: apparent Kd; compound concentrations:100 nM and 1000 nM (sheet 'Samples'); n = 1
NQO1 = conditions: read-out: apparent Kd; compound concentrations:100 nM and 1000 nM (sheet 'Samples'); n = 1
PBK = conditions: read-out: apparent Kd; compound concentrations: 100 nM and 1000 nM (sheet 'Samples'), CATDS: 0.354579243895072; n = 1
PIK3CD = conditions: read-out: apparent Kd; compound concentrations: 100 nM and 1000 nM (sheet 'Samples'), CATDS: 0.84763293051447697; n = 1
MERTK = conditions: read-out: apparent Kd; compound concentrations:100 nM and 1000 nM (sheet 'Samples'); n = 1
OPA1 = conditions: read-out: apparent Kd; compound concentrations:100 nM and 1000 nM (sheet 'Samples'); n = 1
PRKD1 = conditions: read-out: apparent Kd; compound concentrations:100 nM and 1000 nM (sheet 'Samples'); n = 1
MTHFD1 = conditions: read-out: apparent Kd; compound concentrations: 100 nM and 1000 nM (sheet 'Samples'), CATDS: 0.41943372694081998; n = 1
TNK1 = conditions: read-out: apparent Kd; compound concentrations: 100 nM and 1000 nM (sheet 'Samples'), CATDS: 0.618875790720404; n = 1
[1] = compound concentrations:100 nM and 1000 nM (sheet 'Samples')

COC(=O)Nc1nc2ccc(Sc3ccc(NC(=O)Nc4cc(C(F)(F)F)ccc4F)cc3)cc2[nH]1.O=S(=O)(O)O [GW607049C]
potency estimated from few doses (MAPK10; compound concentrations: 100 nM and 1000 nM (sheet 'Samples'), CATDS: 0.243888047714692): 1550 nM
potency estimated from few doses (MARK4): 1930 nM
potency estimated from few doses (PIK3CB): 1090 nM
potency estimated from few doses (RIOK2): 1440 nM

NC(=O)c1sc(-n2cnc3cc(C(F)(F)F)ccc32)cc1OCc1ccccc1Br [GW853609X]
potency estimated from few doses (JAK2; compound concentrations: 100 nM and 1000 nM (sheet 'Samples'), CATDS: 0.37091451707305101): 1140 nM
potency estimated from few doses (PIK3CA): 204 nM

C[C@@H](Oc1cc(-n2cnc3cc(-c4ccnc(NCCS(C)(=O)=O)c4)ccc32)sc1C(N)=O)c1ccccc1Cl [GSK907232A]
potency estimated from few doses (MAP3K1; compound concentrations: 100 nM and 1000 nM (sheet 'Samples'), CATDS: 0.38790530075406598): 80.6 nM
potency estimated from few doses (PLK1): 53.6 nM
potency estimated from few doses (SLK): 1330 nM
potency estimated from few doses (STK10): 534 nM

CC(C)(O)Cn1c(=O)c(Oc2ccc(F)cc2F)cc2cnc(NC3CCOCC3)nc21 [RO5036558-000]
potency estimated from few doses (MAPK10; compound concentrations: 100 nM and 1000 nM (sheet 'Samples'), CATDS: 0.17874550909650799): 71.4 nM
potency estimated from few doses (MAPK11; compound concentrations: 100 nM and 1000 nM (sheet 'Samples'), CATDS: 7.7724815915961296E-2): 1370 nM
potency estimated from few doses (MAPK14; compound concentrations: 100 nM and 1000 nM (sheet 'Samples'), CATDS: 0.32550592526208599): 24.8 nM
potency estimated from few doses (MAPK8; compound concentrations: 100 nM and 1000 nM (sheet 'Samples'), CATDS: 9.0808472598726403E-2): 578 nM
potency estimated from few doses (MAPK9; compound concentrations: 100 nM and 1000 nM (sheet 'Samples'), CATDS: 0.14012416738293099): 127 nM
potency estimated from few doses (MAPKAPK2; compound concentrations: 100 nM and 1000 nM (sheet 'Samples'), CATDS: 0.240899887861172): 40.4 nM
potency estimated from few doses (NLK; compound concentrations: 100 nM and 1000 nM (sheet 'Samples'), CATDS: 0.137200771005723): 134 nM
potency estimated from few doses (PIP4K2C; compound concentrations: 100 nM and 1000 nM (sheet 'Samples'), CATDS: 7.7645763885448402E-2): 1380 nM

CC(=O)N[C@@H](Cc1ccc(OP(=O)(O)O)cc1)C(=O)N[C@H]1CCC(=O)N2CCC[C@@H](C(=O)NCc3ccccc3)N2C1=O [RO0324253-000]
potency estimated from few doses (JAK2; [1]): 712 nM
potency estimated from few doses (PIM2): 1770 nM

C[C@@H](Oc1cc(-n2cnc3ccc(-c4ccncc4)cc32)sc1C(N)=O)c1ccccc1Cl [GSK483724A]
potency estimated from few doses (MAP3K1; [1]): 1840 nM

Nc1c(C(=O)c2cccc(OCCN3CCOCC3)c2)cnn1-c1ccc(F)cc1 [RO5301104-000]
potency estimated from few doses (MAPK11; compound concentrations: 100 nM and 1000 nM (sheet 'Samples'), CATDS: 1): 701 nM

Cc1ccc(NC(=O)c2cccc(N3CCCCC3)c2)cc1-c1ccc(C(=O)NCC2CC2)cc1 [GSK1917008A]
potency estimated from few doses (MAPK11; compound concentrations: 100 nM and 1000 nM (sheet 'Samples'), CATDS: 0.21712264720535299): 591 nM
potency estimated from few doses (MAPK14; compound concentrations: 100 nM and 1000 nM (sheet 'Samples'), CATDS: 0.45448285689505602): 64.8 nM
potency estimated from few doses (MAPKAPK2; compound concentrations: 100 nM and 1000 nM (sheet 'Samples'), CATDS: 0.455787440841948): 64.5 nM

Cl.Cn1c(=O)c(Oc2ccccc2F)cc2cnc(NC3CCOCC3)nc21 [RO3304805-001]
potency estimated from few doses (MAPK10; [1]): 1050 nM
potency estimated from few doses (MAPK14; [1]): 58.4 nM
potency estimated from few doses (MAPK9; [1]): 484 nM
potency estimated from few doses (MAPKAPK2; [1]): 73.7 nM
potency estimated from few doses (NQO1): 1480 nM

CC(C)Nc1ncc2cc(Oc3ccc(F)cc3F)c(=O)n(C)c2n1.Cl [RO3309180-001]
potency estimated from few doses (MAPK10; [1]): 68.5 nM
potency estimated from few doses (MAPK11; [1]): 439 nM
potency estimated from few doses (MAPK14; [1]): 9.9 nM
potency estimated from few doses (MAPK8; [1]): 1080 nM
potency estimated from few doses (MAPK9; [1]): 369 nM
potency estimated from few doses (NLK; [1]): 1490 nM
potency estimated from few doses (PIP4K2C; [1]): 2100 nM

Cl.Cl.Cl.N#Cc1ccc(CCNc2nccc(-c3cccc(CN4CCNCC4)c3)n2)cc1.N#Cc1ccc(CCNc2nccc(-c3cccc(CN4CCNCC4)c3)n2)cc1 [GSK2137462A]
potency estimated from few doses (PBK): 1350 nM
potency estimated from few doses (PIK3CD): 134 nM

CC(=O)N[C@@H](Cc1ccc(OP(=O)(O)O)cc1)C(=O)N[C@H]1CCC(=O)N2CCC[C@@H](C(=O)NC3CCc4ccccc43)N2C1=O (some centres unmarked) [RO0324438-000]
potency estimated from few doses (MERTK): 1220 nM

FC(F)(F)c1ccc(-c2nn3ncccc3c2-c2ccnc(Nc3cccc(C(F)(F)F)c3)n2)cc1 [GW828205X]
potency estimated from few doses (OPA1): 1630 nM
potency estimated from few doses (PRKD1): 1820 nM

Cc1cc(NCC(c2ccccc2)c2ccccc2)nc(NCc2ccc(C(F)(F)F)cc2)n1 [GW497681X]
potency estimated from few doses (MTHFD1): 2040 nM
potency estimated from few doses (TNK1): 909 nM
